Active and inactive are the calls of the source.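 How the source made its calls: active means high combined rank on largest and smallest cell-count-weighted shift across three tests, rank score above 45, floors 50 and 25 (some results past the limit were not filed as active); inactive means the rest.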
Assay: LNCaP granularity increase inducers, single-point recheck – cell-based, side scatter shift, flow cytometry, confirmation (AID 1069);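 further: LNCaP human prostate cancer cells in low-serum medium with charcoal-stripped FBS; percent of cells with raised granularity gated so DMSO controls show 10%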
Settings: LNCaP differentiation, 4 d, at 100 µM, active compounds read high

Side scatter shift, inactive:
Cc1ccccc1-c1nc(CN2CCC(C(=O)NCC3CCCO3)CC2)c(C)o1 (stereo not drawn) 22.5%
CCOC(=O)C1CCN(S(=O)(=O)c2ccc(-c3nc4ccccc4s3)s2)CC1 25.7%
COc1ccc(NC(=O)NCCCN2CCN(c3cc(C)ccc3C)CC2)cc1 0%
O=C1CCCc2c1cc(C(=O)NC1CCSC1=O)c(=O)n2-c1ccccc1 (stereo not drawn) 5.9%
Cc1ccc(CNc2nc3ccccc3n3nnnc23)cc1 33.1%
COC(=O)c1cc(-c2ccccc2)sc1NC(=O)c1cc(C)on1 70%
COc1ccc(-c2ccc(-c3noc(-c4ccccc4)n3)c(OC)n2)cc1 56.7%
CCN1C=C(Cc2cccs2)C2=C(C1)C(c1cccs1)C(C#N)=C(N)O2 (stereo not drawn) 20%
COC(=O)C1=C(C)N=c2s/c(=C/c3cccs3)c(=O)n2C1c1cccs1 (stereo not drawn) 32.8%
O=c1cc(N2CCc3ccccc3C2)[nH]c(=O)n1C1CCCCC1 16.8%
Cc1ccc(-c2noc(CCC(=O)NC3CCN(Cc4ccccc4)CC3)n2)cc1 33.3%
CCOC(=O)N1CCN(C(=O)CN(c2cccc(C(F)(F)F)c2)S(=O)(=O)c2ccccc2)CC1 11.7%
CCOC(=O)c1ccc(NC(=O)Nc2ccc3c4c(cccc24)C(=O)N3CC)cc1 34.3%
Cc1ccccc1-c1nc(CN2CCCC(C(=O)NCc3cccnc3)C2)c(C)o1 (stereo not drawn) 13.7%
Cc1cccc(-c2nc(CN3CCCC(C(=O)NC4CCCCC4)C3)c(C)o2)c1 (stereo not drawn) 21.4%
CCc1ccc(-c2nc(CN3CCC(C(=O)NCCN(CC)c4ccccc4)CC3)c(C)o2)cc1 50%
COc1ccc(-n2c(C)nc3c(cnn3-c3ccc(Cl)cc3)c2=O)cc1 4.4%
Cc1cc(C)n2nnnc2c1C#N 3.9%
Cc1nc2c3cnn(-c4ccccc4)c3ncn2n1 5%
CCOC(=O)N1CCN(C(=O)C2CCCN(Cc3nc(-c4ccc(Cl)cc4)oc3C)C2)CC1 (stereo not drawn) 20%
COc1ccc(CCNC(=O)C2CCN(Cc3nc(-c4cccc(Cl)c4)oc3C)CC2)cc1OC 20%
COc1ccc(-c2noc(CCC(=O)NCCCN3CCC(Cc4ccccc4)CC3)n2)cc1 21.7%
CCN1CCN(C(c2cccs2)C(C)NS(=O)(=O)c2ccc(Br)cc2)CC1 (stereo not drawn) 82.4%
CCOC(=O)N1CCN(C(=O)C2CCN(Cc3nc(-c4ccccc4C)oc3C)CC2)CC1 30.6%
O=S(=O)(Nc1cccc2ncccc12)c1cccs1 14.3%
CCOC(=O)c1c(NCc2ccc3c(c2)OCO3)c2ccccc2[nH]c1=O 12.8%
O=C(CCn1c(=O)[nH]c2ccccc2c1=O)NCCCN1CCN(c2cccc(Cl)c2)CC1 35.7%
CCc1ccc(-c2nc(CN3CCC(C(=O)NCc4ccccc4OC)CC3)c(C)o2)cc1 12.2%
CCSc1nnc(Cn2c(=O)sc3ccccc32)n1-c1ccccc1C 20.5%
Cc1cc(NC(=O)CSc2nnc(C3CC3)n2C)no1 11.6%
COc1ccc(-c2cc(C(=O)NCc3ccc(Cl)cc3)no2)cc1OC 28.5%
Cc1oc(-c2cccc(Cl)c2)nc1CN1CCC(C(=O)NCc2ccco2)CC1 35%
COC(=O)Nc1sc2c(c1C(N)=O)CCCCCC2 10%

Side scatter shift, active:
Cc1noc(/C=C/c2ccco2)c1S(=O)(=O)N1CCC(C(=O)N2CCc3ccccc3C2)CC1 54.6%
O=C(c1ccccc1)c1ccc(N2CCNCC2)cc1 63%
CCN(CC)CC(=O)Nc1ccc(-c2nc3cc(NC(=O)CN(CC)CC)ccc3o2)cc1 0%
Cc1ccccc1CS(=O)(=O)CCC(=O)NCCCN1CCN(c2ccccc2F)CC1 56.5%
Cn1nc(-c2ccc(Cl)cc2)c2cc(C(=O)NCCCN3CCOCC3)sc21 63.6%

Source: PubChem BioAssay AID1069 (NMMLSC, 2008)
